Among all 52,000 compounds or so, about 4,300 (8.3%) were called active. Only a selection was taken, and actives are over-represented in it overall. A number with no mark means an inactive call. Rule as the data show it: active = survival mostly below about 52% (no sharp cut-off); inactive = mostly above about 56%.
The compounds below were run on DeltatarO mutant (assay: S. aureus survival, RN4220 and DeltatarO strains – OD600, teichoic acid synthesis inhibitors, primary screen (AID 463173)). Conditions: S. aureus RN4220 wild type/DeltatarO growth, OD600, 18 h, hits give low values, screened at 18.75 µg/mL (by protocol).
Work on Cc1oc(-c2ccccc2Cl)nc1CS(=O)(=O)CC(=O)NC(C)c1ccccc1 (stereo not given) yielded a survival of 63%.
Work on O=C(CN1C(=O)c2ccccc2Sc2ccc(C(=O)N3CCOCC3)cc21)Nc1ccc(Cl)cc1F yielded a survival of 94%.
CC(=O)Nc1nonc1-c1nnc(SCc2ccc(F)cc2Cl)n1C was tested, and the survival was 45%.
In the case of CN(C)c1ccc(-c2noc(C3CC(=O)N(c4ccc5c(c4)OCCO5)C3)n2)cc1 (stereo not given), the survival is reported as 92%.
CC(=O)Nc1ccc(C(=O)Nc2ccc3c(c2)N(C2CCCC2)C(=O)c2ccccc2S3)cc1 was tested, and the survival was -4% (active).
Compound CCOc1ccc(N2CC(c3nc4ccccc4n3CCCOc3ccccc3)CC2=O)cc1 (stereo not given) has a survival of 51%.
With COc1ccc(OC)c(C(=O)CC2(O)C(=O)N(Cc3ccccc3C)c3ccccc32)c1 (stereo not given) the survival was 165%.
With Cc1cc(C)n(-c2nc3ccccc3nc2Nc2ccc(Cl)c(Cl)c2)n1 the survival was 0% (active).
COc1ccc(-c2nnc(Nc3ccc(OCC(N)=O)cc3)c3ccccc23)cc1 was tested, and the survival was 69%.
With CCCc1cc(=O)[nH]c(Nc2cc(Cl)cc(Cl)c2)n1 the survival was 6% (active).
CCOc1ccc(-n2nc3ccc(NC(=O)Cc4ccccc4)cc3n2)cc1 showed a survival of 74%.
For CCCCCNC(=O)c1ccc2c(c1)nc(C)n2-c1cccc(C)c1, the survival was 0% (active).
For CCOC(=O)c1ccc(N2C(=O)c3n[nH]c(-c4ccco4)c3C2c2cccc(O)c2)cc1 (stereo not given), the survival was -8% (active).
COc1ccc(-n2c(SCC(=O)NC3CCCCC3)nc3c([nH]c4ccccc43)c2=O)cc1 was tested, and the survival was 37% (active).
COC(=O)c1c(SC)nc2ccccc2c1OCc1cc(C)ccc1C gave a survival of 144%.
For COc1ccc(-c2nc3cc(C)ccn3c2NC(=O)c2ccc(C)c(C)c2)cc1, the survival was 68%.
For CCOc1ccc2nc(NC(=O)c3cc(=O)c4cc(C)cc(C)c4o3)sc2c1, the survival was 85%.
Cc1ccc2c(=O)cc(C(=O)Nc3cccc(Cl)c3C)oc2c1C showed a survival of 54%.
COC(=O)c1cc2sccc2n1Cc1nc(-c2cccc(Cl)c2)oc1C was tested, and the survival was 83%.
For CCC(Sc1nnc(-c2ccc(OC)cc2)c(-c2ccc(OC)cc2)n1)C(=O)Nc1cccc(OC)c1 (stereo not given), the survival was 94%.
Work on CCN(CC)S(=O)(=O)c1ccc2nc(NC(=O)c3ccc(Br)o3)sc2c1 yielded a survival of 87%.
CCOc1ccc(CCNS(=O)(=O)c2c(C)nc3sc(C)cn3c2=O)cc1OCC showed a survival of 58%.
For COC(=O)c1c(NC(=O)COc2cccc(C(F)(F)F)c2)sc2c1CCCC2, the survival was 49%.
For Cc1ccc(-c2nn3c(=O)cc(CN4CCN(C(=O)c5ccc(C(C)(C)C)cc5)CC4)nc3s2)cc1, the survival was 67%.
CCC(=O)N1CCc2cc(S(=O)(=O)CCC(=O)N3CCN(c4cccc(C)c4)C(C)C3)ccc21 (stereo not given) showed a survival of 76%.
